From PubChem BioAssay (NCI)
Compounds without any hit were thinned out: in the full panel of roughly 83,000, 20% have a hit.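 96-well plates, one dose, 48 hours. Percent growth reported; active if below 10.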 Unmarked numbers belong to inactive results. Activity calls are given as the source filed them.

Assays:
Test in all cases: NCI-60 one-dose screen, 48 h (100 = growth as untreated, 0 = no growth, -100 = all killed)
Details in all cases: 10 µM unless noted
SR leukemia = test system: SR leukemia
RPMI-8226 leukemia = test system: RPMI-8226 leukemia
OVCAR-8 ovarian = test system: OVCAR-8 ovarian
OVCAR-4 ovarian = test system: OVCAR-4 ovarian
SK-OV-3 ovarian = test system: SK-OV-3 ovarian
IGROV1 ovarian = test system: IGROV1 ovarian
OVCAR-3 ovarian = test system: OVCAR-3 ovarian
T-47D breast = test system: T-47D breast
BT-549 breast = test system: BT-549 breast
MDA-MB-435 melanoma = test system: MDA-MB-435 melanoma
SW-620 colon = test system: SW-620 colon
MCF7 breast = test system: MCF7 breast
HCT-116 colon = test system: HCT-116 colon
HCC-2998 colon = test system: HCC-2998 colon
KM12 colon = test system: KM12 colon
OVCAR-5 ovarian = test system: OVCAR-5 ovarian
HS 578T breast = test system: HS 578T breast
NCI/ADR-RES ovarian = test system: NCI/ADR-RES ovarian

SMILES	growth (SR leukemia)	growth (RPMI-8226 leukemia)	growth (OVCAR-8 ovarian)	growth (OVCAR-4 ovarian)	growth (SK-OV-3 ovarian) [%]	growth (IGROV1 ovarian)	growth (OVCAR-3 ovarian)	growth (T-47D breast)	growth (BT-549 breast)	growth (MDA-MB-435 melanoma)	growth (SW-620 colon)	growth (MCF7 breast) [%]	growth (HCT-116 colon)	growth (HCC-2998 colon)	growth (KM12 colon)	growth (OVCAR-5 ovarian)	growth (HS 578T breast)	growth (NCI/ADR-RES ovarian)
Cc1c2c(cn1Cc1ccccc1)CCc1cn(C)nc1-2	53.2%	40.9%	86.5%	55.4%	108	102%	107%	87.9%	74.4%	104%	109%	85.2	74.3%	97.6%	99.9%	–	–	–
COc1cc2oc(-c3cccc(C(=O)Nc4ccc(C#N)cc4)c3)cc(=O)c2c(O)c1OC	62.2%	51.3%	29.1%	11.7%	–	84.6%	51.3%	–	44.7%	68.3%	78%	48.5	55.5%	83.1%	38.9%	66.5%	83.4%	51.2%
COc1ccc(-c2nc3ccccn3c2/C=C/C(=O)c2cc(OC)c(OC)c(OC)c2)cc1	18.8%	29.8%	30.6%	56.5%	62.8	61.6%	51.2%	26.6%	61.7%	38.6%	49.7%	18.8	11.6%	61.1%	46.3%	–	–	–
CCCCCCNCc1cc(C(C)(C)C)cc(CNCCCCCC)c1O	-52% (active)	-29.8% (active)	-80.2% (active)	-94.8% (active)	–	-77.5% (active)	-86.6% (active)	-41.6% (active)	-81% (active)	-82.8% (active)	-69.6% (active)	–	-90.8% (active)	-85.2% (active)	-83% (active)	-69.9% (active)	-22.1% (active)	-87.6% (active)
COc1cc2oc(-c3cccc(C(=O)Nc4ccc(C)cc4)c3)cc(=O)c2c(OC)c1OC	12.7%	-7.08% (active)	33.3%	59.8%	–	44.4%	42.3%	–	36.6%	27.9%	59.5%	24.5	19.6%	49.9%	33%	48.2%	64.3%	37.5%
CC1(C)CC(=O)c2c(ccc(C(=O)C[C@H](N)CO)c2N)O1	16.7%	13%	32.4%	69.8%	–	34.7%	7.02% (active)	53.8%	–	52.3%	7.48% (active)	13.3	–	9.33% (active)	16%	64.2%	82.4%	70.5%
O=[N+]([O-])c1ccccc1C(O)Cc1ccc2ccccc2n1 (centres undefined)	95.6%	95.1%	97.2%	92.8%	–	80.5%	93.2%	88.6%	109%	103%	96.7%	83.2	93%	114%	87.6%	91.1%	–	93%
COc1cc(NC(=O)c2cccc(-c3cc(=O)c4c(OC)c(OC)c(OC)cc4o3)c2)cc(OC)c1OC	29.8%	0.302% (active)	30.9%	74.8%	–	51.8%	40.8%	–	27%	6.36% (active)	67%	34.3	48.6%	74.1%	45.8%	86%	9.2% (active)	51.1%
CCn1c(Sc2nnc(Nc3ccccc3)s2)nc2c1c(=O)n(C)c(=O)n2C	103%	122%	103%	96.5%	–	91.4%	110%	87.2%	–	103%	97.6%	98.6	94.7%	92.7%	110%	77.4%	99.3%	89.6%
CNCCNc1nc2ccccc2c2c(=O)c3cc(F)ccc3oc12	22.7%	47.8%	47%	54.8%	–	49.6%	69.3%	–	69.9%	76.5%	33.6%	45.2	27.2%	71.2%	41.8%	80.4%	70.6%	47.8%
O=C(CCl)N1c2cccc3cccc(c23)N(C(=O)CCl)C1c1cn(-c2ccccc2)nc1-c1cccc([N+](=O)[O-])c1	17.8%	-6.92% (active)	79.3%	96%	–	79.5%	61.6%	87.7%	–	84.2%	35.4%	51.6	37.3%	104%	101%	108%	98.6%	94.6%
Cc1cn(C2CCCCC2)c(=O)[nH]c1=O	111%	114%	106%	90.8%	–	126%	110%	–	102%	108%	109%	108	107%	112%	117%	94.9%	121%	109%
CCCCN(CCCC)CCCn1c(=O)c2sc3ncccc3c2n2nnc(-c3ccccc3)c12	99.2%	96.4%	96.4%	103%	–	80.5%	120%	–	124%	-84.2% (active)	100%	93.2	83.6%	118%	107%	97.1%	110%	108%
C=C(C)C1CCC(=C)C2CCC3(C)OC12/C=C(/COC(C)=O)CCC3O (centres undefined)	74.6%	235%	103%	127%	–	151%	124%	–	78.6%	98.7%	106%	96.8	103%	106%	–	105%	177%	105%
Cc1cc(-c2ccc(N(C)C)cc2)c2sc(=O)[nH]c2n1	40.1%	70.6%	76.9%	83.2%	–	61.5%	68.9%	–	74.6%	4.12% (active)	38.3%	28.4	–	77.5%	39%	85%	–	45.5%
CCCc1cc(=O)oc2c3c(c4c(c12)OC(C)(C)C=C4)O[C@@H](C)[C@H](C)C3=O	65.4%	56.1%	–	67.8%	92.3	74.8%	86.6%	41.5%	68.7%	96.2%	71.6%	56.4	35.8%	–	70.4%	-19.4% (active)	–	0.517% (active)
O=C(CC1Sc2ccccc2NC1=O)NNc1ccc(F)cc1 (centres undefined)	83.5%	78.7%	–	72%	92.5	70.3%	84.8%	66.4%	–	31%	106%	84.7	71.6%	63.7%	77.4%	76.3%	82.4%	44.1%
CCC(=O)OC1=C(C)SC2=NC(c3ccc(Cl)c(Cl)c3)=CC(c3cc(OC)c(OC)c(OC)c3)N21 (centres undefined)	103%	95.8%	–	98.1%	105	106%	108%	97.5%	103%	103%	109%	94.1	95%	110%	107%	102%	101%	105%
Clc1ccc(-c2nnc(Cn3ccnc3)o2)cc1	94.3%	112%	–	102%	107	108%	116%	100%	120%	105%	98.6%	94.4	90.5%	110%	105%	96.2%	95.1%	106%
